This is a sample that favours compounds with a hit; in the whole collection about 10% have one here.
GLS inhibitor: inhibitors of human glutaminase (GLS); O94925; GLS enzymatic activity, qHTS titration; Potency, µM (titrated, usually from 45.5 µM), inactives show at the highest dose activity change, negative = inhibition, hits mostly inhibitors; 410,000 tested, 0.21% active; AID 624170; note: % is set by controls: 0 for no effect and ±100 for the full control effect
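Assay buffer: 45 mM KH2PO4 pH 8.2, 0.02% Tween-20. hKGA acts on L-glutamine (1 mM solution added); product glutamate is reported by an oxidase/peroxidase Amplex Red coupling, with fluorescence taken at baseline and 30 min.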
G9a block: blocks human histone lysine methyltransferase G9a | Q96KQ7 | G9a H3K9 monomethylation, AlphaScreen, 2 h | Potency, µM (doses to about 102 µM), without a hit: at the top dose activity, negative = inhibition, hits mostly inhibitors | 350,000 tested, 8.8% active; note: % is set by controls: 0 for no effect and ±100 for the full control effect; nearly all actives have a fitted effect of over 75% in size
Target sequence (Q96KQ7 913-1193 limits assumed): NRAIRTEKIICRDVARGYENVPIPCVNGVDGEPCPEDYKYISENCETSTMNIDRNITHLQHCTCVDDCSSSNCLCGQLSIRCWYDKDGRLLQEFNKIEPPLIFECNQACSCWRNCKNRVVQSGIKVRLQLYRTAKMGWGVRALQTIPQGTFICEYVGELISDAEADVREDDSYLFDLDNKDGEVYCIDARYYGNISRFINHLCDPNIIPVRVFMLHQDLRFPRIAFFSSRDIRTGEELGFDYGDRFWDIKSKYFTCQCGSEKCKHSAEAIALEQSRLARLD
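Quantitative HTS format: methyltransferase activity on a biotin-tagged H3K9 peptide is measured by AlphaScreen, using a rabbit anti-monomethyl-H3K9 antibody with streptavidin donor and anti-IgG acceptor beads. Final levels are 20 nM enzyme, 500 nM peptide, 20 uM SAM; 2 h RT.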
HP1b chromo inh: blocks HP1-beta chromodomain binding to methylated histone tails; P83916; AlphaScreen HP1-beta / biotin-H3K9me3 peptide binding; Potency, µM (series often up to 114 µM), for the others: at the top dose activity change, negative = inhibition, usual class: inhibitors; 390,000 tested, 0.56% active; AID 540317; note: nearly all actives have a fitted effect of over 70% in size
Target sequence (P83916 whole entry, looked up): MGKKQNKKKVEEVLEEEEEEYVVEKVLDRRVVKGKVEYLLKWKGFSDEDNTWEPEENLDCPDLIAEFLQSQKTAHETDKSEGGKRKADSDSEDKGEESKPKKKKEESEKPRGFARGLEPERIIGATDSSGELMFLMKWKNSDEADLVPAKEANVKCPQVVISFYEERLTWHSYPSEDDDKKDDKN
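HP1-beta protein (50 nM final) preincubated 30 min at room temperature with biotinylated H3(1-18)K9me3 peptide (50 nM) in PBS pH 7.4, 0.01% Tween-20, then compound added for 30 min. AlphaScreen streptavidin donor/nickel chelate acceptor beads (10 ug/mL final), 30 min dark, luminescence read.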
BAZ2B inh: blocks human BAZ2B | AlphaScreen BAZ2B-H3K14Ac peptide displacement | Potency, µM (titrated, usually from 114 µM), for the others: top-dose activity change, negative = inhibition, most hits filed as inhibitors | AID 504333 | 360,000 tested, 4.4% active; note: % is set by controls: 0 for no effect and ±100 for the full control effect; nearly all actives have a fitted effect of over 60% in size
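AlphaScreen luminescence quantifies BAZ2B engagement of H3K14Ac peptide; the protein and biotinylated peptide are both at 50 nM final, buffer PBS pH 7.4 with 0.01% Tween-20, all steps at room temperature.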
JMJD2A Tudor inh: JMJD2A Tudor domain (human) inhibition; AID 504339; Potency, µM (titrated, usually from 114 µM), inactives show at the highest dose activity change, negative = inhibition, most hits filed as inhibitors; O75164; AlphaScreen JMJD2A-Tudor / H3K4me3 peptide binding; 390,000 tested, 4.4% active; note: % is set by controls: 0 for no effect and ±100 for the full control effect; nearly all actives have a fitted effect of over 50% in size
An asterisk follows results filed as active; ? = inconclusive; . = no result given; [ ] = remark or other dose. Calls come from the whole dose curve; as a rule, active = well fitted curve in the direction sought with a large enough effect; inconclusive = small, poorly fitted or top-dose-only effect, or another doubt; inactive = no such curve, though single readings can be large; an effect the other way counts as inactive or inconclusive. Potency is the fitted concentration of half-maximal effect.

SMILES | GLS inhibitor | G9a block | HP1b chromo inh | BAZ2B inh | JMJD2A Tudor inh
CC(/C=C/c1ccco1)=N\NC(=O)c1cc(C)[nH]n1 | 8% | 50µM* | 14% | -9% | -26%
COc1ccc(CN2CCc3c([nH]c4ccccc34)C2)c(OC)c1C | -20% | 32µM* | ? | 45µM* | 1.3µM*
CCN(CC(=O)Nc1c(F)cccc1F)C(=O)c1ccc(S(=O)(=O)N(CC)c2ccccc2)cc1 | -6% | . | 38% | . | 5%
O=C(CNCc1cccc2ccccc12)Nc1ccccc1[N+](=O)[O-] | -7% | 50µM* | ? | ? | ?
COc1cc(-c2n[nH]c(=S)n2-c2cc(C(F)(F)F)ccc2Cl)cc(OC)c1OC | 5% | ? | 29% | -33% | -15%
CCc1nc(-c2ccccc2)cc(=O)[nH]1 | 7% | 2%[12.7 µM] | 19% | 0% | -10%
Cc1cc2oc(=O)cc(CSc3nc(N)cc(N)n3)c2cc1C(C)C | 14% | -22% | 2% | 32µM* | -22%
CN(C)c1ccc(N=c2sc3ccccc3n2C)cc1 | 75% | ? | 10µM* | 7.9µM* | 10µM*
COc1ccc(N2CCN(c3ncnc4scc(-c5ccccc5)c34)CC2)cc1 | 14% | 7.9µM* | ? | 14µM* | 25µM*
COc1ccccc1NCC(=O)N/N=C/c1cccnc1 | 0% | 23%[59 µM] | 22% | -8% | -34%
CCOC(=O)N1CCC(NC2CCCCCCC2)CC1 | -1% | -43%[59 µM] | 26% | 29% | 7%
Cc1ccc(C(=O)CN(C(=O)c2ccc(Cl)c(Cl)c2)N2C(=O)C3CCCCC3C2=O)cc1C (stereo unspecified) | 2% | 6% | 33% | 11% | -6%
CC(=O)Nc1ccc(SCC(=O)Nc2oc(C)c3c(C)n[nH]c(=O)c23)cc1 | 69% | 50µM* | 50% | 1% | -7%
CC(=O)c1ccc(N2CCN(C(=S)Nc3ccc(Oc4ccccc4)cc3)CC2)cc1 | 12% | 16% | 8% | . | -19%
CN(C)c1ccc(P(=O)(COc2ccc([N+](=O)[O-])cc2)c2ccc(N(C)C)cc2)cc1 | -8% | . | ? | 25µM* | 22µM*
COc1cc(C(CCN2CCCC2)c2c(OC)cc(OC)c3c2OC(=O)CC3c2ccc(N(C)C)cc2)cc(OC)c1OC (stereo unspecified) | . | . | ? | . | 28µM*
COc1ccccc1OCCOc1ccc(/C=C2/C(=N)N3OC(C)=CC3=NC2=O)cc1OC | 8% | 71µM* | 11% | -26% | -36%
COc1cccc(C(c2sc3ncnn3c2O)N2CCc3ccccc3C2)c1 (stereo unspecified) | 6% | 7.1µM* | -10% | -6% | -25%
Cc1c2cnn(CC(=O)N3CCCCC3)c(=O)c2c(C)n1Cc1ccc(F)cc1 | 9% | 8%[59 µM] | 17% | -1% | -16%
S=c1[nH]nc(Cc2ccccc2)n1-c1cccc2ccccc12 | 13µM* | 10µM* | 6% | -32% | 25µM*
CSC1=NS(=O)(=O)c2c(C)nn(C)c2S1 | -27% | 1.1µM* | 13µM* | 50µM* | 4.5µM*
COc1ccccc1NC(=O)C(C)OC(=O)COc1cccc2c1OC(C)(C)C2 (stereo unspecified) | -6% | -8% | 64% | -4% | 1%
CN(c1ccc(C(=O)O)cc1)S(=O)(=O)c1ccccc1 | -5% | -25% | 28% | 1% | -14%
CC(C(=O)N(C)Cc1cccc(F)c1)N1CCN(S(=O)(=O)c2ccc3c(c2)OCCCO3)CC1 (stereo unspecified) | 3% | 40µM* | 22% | 9% | -16%
COCCN(C(=O)CN1CCc2ccccc2C1)c1c(N)n(Cc2ccccc2)c(=O)[nH]c1=O | 2% | 40µM* | 31% | 5% | -7%
Cc1ccc(S(=O)(=O)c2nc(N3CCOCC3)sc2Cl)cc1 | 1% | 6.3µM* | 55% | -15% | -1%
COc1ccc(C(=O)OCc2c(C)noc2C)cc1 | 3% | 20% | 39% | . | 16%
O=C(Nc1ccccc1N1CCCC1)c1cc(S(=O)(=O)N2CCOCC2)ccc1Cl | 28% | 50µM* | -9% | -38% | -34%
Cc1ccc(/C=C2\CCCC3=C2NC(=S)NC3c2ccc(C)cc2)cc1 (stereo unspecified) | ? | 8.9µM* | -15% | ? | ?

From PubChem BioAssay
